Bioassay records deposited in PubChem by Center for Chemical Genomics, University of Michigan.
Shown is part of a subset that was picked to be rich in hits.
Dicer inh: inhibitors of human Dicer processing of pre-microRNA; 47,000 tested, 6% active; z-score at 25 µM; cat-ELCCA pre-miR-21 Dicer processing, chemiluminescence; hits give high values; Q9UPY3; in the data active = z-score above about 3, passing the limit was not always enough;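 also: plate controls were vehicle for no effect and no enzyme for full effect; higher signal means more uncleaved substrate so more Dicer inhibition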
Active calls of the source: *.

SMILES	Dicer inh
CCCCOC(=O)Oc1ccc2c(=O)c(Oc3ccc(C)cc3)coc2c1	3.5*
COc1ccc(C2NC(=O)c3ccccc3N2)cc1O (stereo unspecified)	1.3
COc1cccc(-c2cnc(NCc3cc(Br)ccc3F)n2C)c1	53
Cc1ccc(OCc2nc3c4c5c(sc4ncn3n2)CCCC5)cc1	2
Nc1c(C(=O)NNC(=S)Nc2ccc(Cl)cc2Cl)sc2nnc(-c3ccccc3)c(-c3ccccc3)c12	12
CCn1c2ccccc2c2cc([N+](=O)[O-])ccc21	-0.68
CC(=O)N1c2ccccc2C(N(C(=O)c2cccs2)c2ccccc2)CC1C (stereo unspecified)	-1.1
CC(=O)Nc1cc(N2CC(C)CC(C)C2)c(F)cc1[N+](=O)[O-] (stereo unspecified)	28*
CC1(C)Cc2c(sc(NC(=O)C(c3ccccc3)c3ccccc3)c2C#N)CO1	4.5*
Cc1[nH]c2ccccc2c(=O)c1CN(C)C	-0.83
O=C(Nc1ccccc1F)NC1CCCc2ccccc21 (stereo unspecified)	4.6*
O=C(OCc1ccccc1)[C@@H](O)c1ccccc1	0.31
O=[N+]([O-])c1ccc(N/N=C2\CCOc3ccc(F)cc32)cc1	-2
CCOc1ccc(C2C3=C(CC(C)(C)CC3=O)Nc3cc4c(cc32)OCO4)cc1 (stereo unspecified)	2.9
O=[N+]([O-])c1cc(C(F)(F)F)ccc1Oc1ccc(F)cc1	24
O=C(O)c1ccc(-n2nnnc2SCC(=O)N2CCOCC2)cc1	0.41
COc1cc(C2Nc3ccc(C(=O)c4ccccc4)cc3NC3=C2C(=O)CCC3)ccc1OC(C)=O (stereo unspecified)	-0.22
O=[N+]([O-])c1ccc(-n2ncc(-c3nnc(-c4cccs4)o3)c2C(F)(F)F)cc1	-1.2
CCCCCOC(=O)Cn1c(=O)oc2ccc(C)cc21	1
Cc1ccc(-c2n[nH]c(=S)o2)cc1	4.8*
Cc1cc2c(cc1C)NC(c1ccc(O)cc1)C1=C(CC(C)(C)CC1=O)N2 (stereo unspecified)	0.46
CC1=NN(c2ccc(C(=O)O)cc2)C(=O)C1	-2.2
COC(=O)C1=C(O)c2cccc3c2N(CCC3)C1	-4.5
O=C1NC(c2ccccc2Cl)Nc2sc3c(c21)CCN(Cc1ccccc1)C3 (stereo unspecified)	1.9
CC1(C)Cc2nc3sc4c(NCC5CCCO5)ncnc4c3cc2CO1 (stereo unspecified)	5.7*
SMILES	Dicer inh
O=C(Nc1cnc2ccccc2c1)c1ccncc1	3.1*
COC(=O)c1scc(C)c1NC(=O)C1CC1	-5.2
Cn1c(-c2ccc(Cl)cc2)n[nH]c1=S	-1.5
CC(=O)Nc1ccc(NS(=O)(=O)c2ccc(C)cc2)cc1[N+](=O)[O-]	-0.02
CC1Cc2ccccc2N1C(=O)c1cnn2c(C(F)F)cc(-c3ccccc3)nc12 (stereo unspecified)	-2.3
CCOC(=O)c1c(NC(=O)CC)sc(C)c1C	0.24
Cc1cc2nc3c(c(C(F)(F)F)n2n1)CCc1ccccc1-3	-1.6
COc1ccc(C(Nc2cc(C)ccn2)c2ccc3ccc(C)nc3c2O)cc1 (stereo unspecified)	1.4
CC1CCCCC1N1CN=C(Nc2nc3ccccc3s2)NC1 (stereo unspecified)	3.8*
CN(C)c1c(F)cc(C(N)=O)cc1F	3.4*
CCOC(=O)c1c(NC(=O)Oc2ccccc2)sc2c1CCCC2	0.18
Cc1ccc(S(=O)(=O)N2CCN(S(=O)(=O)N3CCOCC3)CC2)c(C)c1	-1.9
COC(=O)CSCc1n[nH]c(=O)c2ccccc12	-0.76
CS/C(=N\C(=O)OC(C)(C)C)NC(=O)OC(C)(C)C	-0.99
O=S(=O)(/N=C(\N/N=C/c1ccccc1O)N1CCCC1)c1ccccc1	11
NC1=NC(c2ccc(Cl)cc2)n2c(nc(=O)c3ccccc32)N1 (stereo unspecified)	0.35
CN(C)S(=O)(=O)n1cc(/C=C/c2noc(-c3ccccc3O)n2)c2ccccc21	-0.79
COc1ccc(-c2cc(OC(=O)c3cccc(Br)c3)c3c(C)oc(C)c3c(=O)c2)cc1	2.7
COc1ccc(OC)c(C2SCCN2S(=O)(=O)c2ccccc2)c1 (stereo unspecified)	2.2
O=C(NCCc1ccccn1)c1cn(S(=O)(=O)c2ccccc2)c2ccccc12	-0.23
Cc1ccc2oc(NC(=O)N3CCOCC3)cc(=O)c2c1	-0.18
CCOC(CC(=O)NNC(=O)c1ccc(Cl)cc1)OCC	-2.5
COc1ccc(Cl)c(NC(=O)Nc2ccccc2N2CCOCC2)c1	0.34
O=C(Nc1ncc2c(n1)CC(c1ccccc1)CC2=O)c1ccco1 (stereo unspecified)	4.2*
CCOC(=O)c1sc(=S)n(-c2ccc(Cl)cc2)c1C	0.39
SMILES	Dicer inh
CC(=O)Nc1nc2ccccc2n1CCN(C)C	24
CC(C)(C)c1ccc(COc2ncnc3cc(Cl)ccc23)cc1	-1
Cc1cc2n(n1)C(c1ccc3c(c1)OCO3)Nc1c(C)cccc1-2 (stereo unspecified)	3.1*
c1coc(CNc2nc3ccccc3n2CCN2CCOCC2)c1	5.1*
O=[N+]([O-])c1cnc(Sc2n[nH]c(-c3ccc(Cl)cc3)n2)s1	-2.6
CCOC(=O)c1ccc2c(c1)CC/C(=C\c1ccc(F)cc1)C2=O	-0.93
NN/C(N)=N/C(N)=Nc1ccc(F)cc1	3*
O=C1CCC(=O)N1CN(Cc1cccs1)CN1C(=O)CCC1=O	0.96
CCCn1c(NCc2cc(C)ccc2O)nc2ccccc21	0.36
CCN(C(=O)c1ccc([N+](=O)[O-])o1)c1ccccc1	1.4
Cc1oc2c(F)c(F)c(F)c(F)c2c1-c1noc(C(C)(C)C)n1	-0.16
C=CCn1c2ccccc2c2nnc(SCC(=O)Nc3cc(C)on3)nc21	0.28
CC(=O)Nc1cccc(-n2nnc(SCC(=O)c3ccc4c(c3)OCCCO4)n2)c1	3.1*
Cc1cc2n(n1)C(c1ccc(N(C)C)cc1)Nc1c(C)cccc1-2 (stereo unspecified)	6*
O=C(C1CC1)N1CCc2ccccc21	3.3*
COC(=O)C1=NOC2C(=O)N(c3ccc(F)cc3)C(=O)C12 (stereo unspecified)	1.5
O=C(O)CC(CC(=O)O)c1ccc(Cl)cc1	1.3
CC1CCN(c2nc3ccccc3nc2SCC(=O)N2CCOCC2)CC1	3.9*
Cc1cccc(C(=O)c2ccccc2C(=O)O)c1	-1.2
C=CCOc1ccc(C(Nc2ccccn2)c2ccc3ccc(C)nc3c2O)cc1 (stereo unspecified)	0.31
C#CC(CC)(CC)NC(=O)/C=C/c1ccccc1	0.35
CC1=N/C(=C\c2ccc3ccccc3c2)C(=O)O1	-0.93
CCCCc1[nH]nc2c1C1(CCN(C(=O)OCC)CC1)C(C#N)=C(N)O2	-5.2
CCCCc1c(COC)nc(SC)[nH]c1=O	0.42
O=C(Cn1c(=O)n(-c2ccccc2)c(=O)c2cc(-c3ccccc3)sc21)c1ccccc1	-0.14
N#CCCN(Cc1ccccc1)C(=O)c1ccccc1	-0.67
COc1ccc(C2/C(=C(\O)c3ccccc3)C(=O)C(=O)N2CCCn2ccnc2)c(OC)c1 (stereo unspecified)	-8.7
CN1CCN(C(=O)c2cnn3c(C(F)(F)F)cc(-c4ccco4)nc23)CC1	1.1
CCOC(=O)c1nn(-c2ccc(Cl)cc2)c(=N)c(C#N)c1C	-2.9
CC(C)c1ccc(C2C(C(=O)c3cccs3)=C(O)C(=O)N2CCN2CCOCC2)cc1 (stereo unspecified)	-0.41
